Counter-ions that a name gives are not always drawn.
Assays:
Test in all cases: Euclidean distance of Cell Painting phenotypic profile (signed KS, 77 features) to DMSO centroid (dimensionless distance); 5 or 10 uM (library dependent); higher = stronger phenotypic change vs DMSO (phenoactivity)
Details in all cases: 48 h
786-O = test system: 786-O
Summary of the method: (§1)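 Library compounds were applied at 10 or 5 uM, depending on the library, with 0.1% DMSO final, for 48 h to five cancer lines and a healthy fibroblast line. After staining, cells were imaged confocally at 20X across 9 fields per well, and Harmony extracted 77 features, each scored as a signed Kolmogorov-Smirnov statistic against vehicle wells on the same plate. Phenoactivity is the Euclidean distance between each profile and the median vehicle profile, with profiles first plate-position corrected, correlation-weighted and averaged over replicates at the top dose.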

A549 = test system: A549
Summary of the method: as §1

DU145 = test system: DU145
Summary of the method: as §1

FB = test system: FB
Summary of the method: as §1

HEPG2 = test system: HEPG2
Summary of the method: as §1

OVCAR4 = test system: OVCAR4
Summary of the method: as §1

SMILES | Euclidean distance (786-O) | Euclidean distance (A549) | Euclidean distance (DU145) | Euclidean distance (FB) | Euclidean distance (HEPG2) | Euclidean distance (OVCAR4)
C=C(c1ccc(C(=O)O)cc1)c1cc2c(cc1C)C(C)(C)CCC2(C)C [Bexarotene] | 2.33 | 2 | 1.58 | 1.39 | 1.63 | 1.48
Cc1nc(NC(=O)N2CCC[C@H]2C(N)=O)sc1-c1ccnc(C(C)(C)C(F)(F)F)c1 [Alpelisib (BYL719)] | 1.4 | 1.45 | 1.3 | 2.29 | 1.09 | 2.02
CCS(=O)(=O)CCn1c([N+](=O)[O-])cnc1C [Tinidazole] | 0.626 | 0.68 | 0.693 | 0.579 | 0.533 | 1.48
O=C(NCC(O)CO)c1c(I)c(C(=O)NCC(O)CO)c(I)c(N(CCO)C(=O)CO)c1I (configuration not stated) [Ioversol] | 0.684 | 0.636 | 0.983 | 0.679 | 0.876 | 1.14
CC1(C)CNc2cc(NC(=O)c3cccnc3NCc3ccncc3)ccc21 [Motesanib Diphosphate (AMG-706)] | 1.29 | 1.76 | 1.48 | 1.96 | 1.27 | 1.37
C[N+]1(C)[C@@H]2CC[C@H]1C[C@@H](OC(=O)C(O)c1ccccc1)C2 (some centres not stated) [Homatropine Methylbromide] | 0.885 | 1.85 | 1.26 | 1.47 | 0.52 | 0.995
CO[C@H]1C[C@@H]2CC[C@@H](C)[C@@](O)(O2)C(=O)C(=O)N2CCCC[C@H]2C(=O)O[C@H]([C@H](C)C[C@@H]2CC[C@@H](OP(C)(C)=O)[C@H](OC)C2)CC(=O)[C@H](C)/C=C(\C)[C@@H](O)[C@@H](OC)C(=O)[C@H](C)C[C@H](C)/C=C/C=C/C=C/1C [Deforolimus] | 2.73 | 2.02 | 1.35 | 3.08 | 1.23 | 2.14
COc1ccc([C@@H]2CC(=O)c3c(O)cc(O)cc3O2)cc1O [Hesperetin] | 1.32 | 0.944 | 1.21 | 1.47 | 1.37 | 1.23
C[C@@H](CN1CC(=O)NC(=O)C1)N1CC(=O)NC(=O)C1 [Dexrazoxane HCl (ICRF-187. ADR-529)] | 1.38 | 1.71 | 1.21 | 1.96 | 1.47 | 1.89
Cc1ccc(C)c(OCCCC(C)(C)C(=O)O)c1 [Gemfibrozil] | 1.23 | 0.801 | 1.51 | 1.06 | 1.97 | 1.02
CC(C)C[C@H](NC(=O)CNC(=O)c1cc(Cl)ccc1Cl)B1OC(=O)C(CC(=O)O)(CC(=O)O)O1 | 4.77 | 3.73 | 5.36 | 3.94 | 4.23 | 4.36
COc1cc2nccc(Oc3ccc(NC(=O)C4(C(=O)Nc5ccc(F)cc5)CC4)cc3)c2cc1OC [Cabozantinib malate (XL184)] | 1.85 | 2.98 | 1.3 | 2.84 | 1.89 | 2.25
Cc1cc(NS(=O)(=O)c2ccc(N)cc2)no1 [Sulfamethoxazole sodium] | 1.09 | 0.64 | 1.01 | 0.902 | 0.561 | 1.28
COc1ccc(-c2ccc3cc(C(=O)O)ccc3c2)cc1C12CC3CC(CC(C3)C1)C2 [Adapalene] | 1.76 | 2.58 | 1.39 | 2.18 | 1.73 | 2.03
Cn1ncc(Cl)c1-c1cc(C(=O)N[C@H](CN)Cc2ccc(F)c(F)c2)oc1Cl | 3.04 | 2.27 | 3.3 | 3.69 | 2.27 | 2.44
O=C(CCc1ccc(O)cc1)c1c(O)cc(O)cc1O [Phloretin] | 0.62 | 0.656 | 1.06 | 1.13 | 1.23 | 0.792
C#C[C@]1(O)CC[C@H]2[C@@H]3CCc4cc(OC5CCCC5)ccc4[C@H]3CC[C@@]21C [Quinestrol] | 1.6 | 1.26 | 1.69 | 1.48 | 0.902 | 1.67
CCCCC1C(=O)N(c2ccccc2)N(c2ccccc2)C1=O [Phenylbutazone] | 0.905 | 0.759 | 1.5 | 1.25 | 0.482 | 1
CC(C)N1CCN(Cc2cnc(-c3cc(-c4cccc5[nH]ccc45)cc4[nH]ncc34)o2)CC1 | 3.29 | 3.89 | 3.41 | 3.33 | 3.14 | 3.89
CC(C)NCC(O)COc1cccc2ccccc12 (configuration not stated) [Propranolol HCl] | 1.23 | 0.818 | 0.949 | 0.645 | 0.798 | 1.01
O=C1C(N(CO)C(=O)NCO)N(CO)C(=O)N1CO (configuration not stated) [Diazolidinyl urea] | 0.723 | 0.505 | 1.01 | 0.783 | 0.465 | 0.927
NC(=O)c1cnc2[nH]ccc2c1N[C@@H]1[C@@H]2CC3C[C@H]1C[C@@](O)(C3)C2 | 2.3 | 2 | 1.41 | 3.39 | 1.42 | 2.08

— the supplement of paper PMC10127200
